Among the data in PubChem BioAssay AID434973 (Sanford-Burnham Center for Chemical Genomics, 2010) are inhibition values, retold here.

The whole screen tested about 330,000 compounds, of which about 4,900 (1.5%) were called active.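 How the source made its calls: active means inhibition above about 50% at the single test dose (limit read from the data); inactive means the rest.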 What follows is part of a selection rich in actives, with near analogues and random picks from the rest.

In the assay the target is Sentrin-specific protease 7 (Homo sapiens) (UniProt Q9BQF6). Kind of assay: blockers of human SENP7 peptidase activity – biochemical, luminescence, uHTS, primary screen (AID 434973).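 Further: plate controls were DMSO with enzyme for no effect and no enzyme buffer wells for full effect.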 The note with it: recombinant SENP7, Z-RLRGG-aminoluciferin luminescence, 40 min; at 5 µM; active compounds read high.
As usually defined, the inhibition is the drop in the measured response relative to a control, in per cent. As for `CCn1cc(C(=O)N[C@@H](C)C(=O)NCCO)c(=O)c2cc3c(cc21)OCO3`, the inhibition is -6.11% (inactive).

Consider `COCCCNC(=O)[C@H]1N2C(=O)c3ccccc3C2SC1(C)C` (stereo partly specified), for which the inhibition is -7.11% (inactive).

With `CN(Cc1c(F)cccc1Cl)C(=O)CNC(=O)c1ccc2c(c1)OCO2`, the inhibition was -9.22% (inactive).

Regarding `COc1cccc(NCCC(=O)c2cccc([N+](=O)[O-])c2)c1`, the inhibition is 13.1% (inactive).

For `CC1CN(C(=S)SCC(=O)c2ccccc2)CC(C)O1` (stereo unspecified), the inhibition was 1.97% (inactive).

Regarding `CCCCOc1ccc(-c2nnc(-c3ccco3)o2)cc1`, the inhibition is 80.5% (active).

Regarding `N/C(=N\OC(=O)N1c2ccccc2Sc2ccccc21)c1ccc(Br)cc1`, the inhibition is -8.09% (inactive).

`COc1ccc(CNC(=O)C2CCC(CNc3c(N4CCOCC4)c(=O)c3=O)CC2)cc1` (stereo unspecified): the inhibition was -10.4% (inactive).

Turning to `COc1cc(/C=N/NC(=O)CCc2n[nH]c(=O)[nH]c2=O)ccc1O`, the inhibition was 2% (inactive).

Take `Nc1c(C(=O)c2cccs2)sc2nsc(SCCN3CCCCC3)c12`: the inhibition was 9.3% (inactive).

On to `CC(C)(C)C1CCC(OC(=O)CCC(=O)Nc2ccccc2)CC1` (stereo unspecified), for which the inhibition was 3.21% (inactive).

For `Cc1ccc(Nc2ncnc3c2cnn3C)c(C)c1`, the inhibition is -0.763% (inactive).

With `Cc1ccc(S(=O)(=O)N2CCN(C(=O)c3ccc(-n4cncn4)c([N+](=O)[O-])c3)CC2)cc1`, the inhibition is 0.142% (inactive).

Consider `COc1ccc(CNC(=O)COc2ccccc2C(=O)c2cnn(-c3ccccc3)c2)cc1OC`, for which the inhibition is 60.9% (active).

With `COC(=O)c1sc(NC(=O)c2ccc(OC)cc2OC)nc1C`, the inhibition was 101% (active).

Consider `COCn1c(C(O)c2ccccc2)cc2ccccc21` (stereo unspecified), for which the inhibition is 12.5% (inactive).

Take `CCOc1ccc(-n2cnnn2)cc1S(=O)(=O)N1CCC(C)CC1C` (stereo unspecified): the inhibition was 7.69% (inactive).

Turning to `CCCc1cc(=O)oc2c(C)c(OCC(=O)NCc3ccccn3)ccc12`, the inhibition was 12.3% (inactive).

`CCN(CC)S(=O)(=O)c1ccc(-c2cn3ccc(C)cc3n2)cc1`: the inhibition was 10.3% (inactive).

In the case of `CCCc1cc(C(=O)Nc2ccc(C(=O)OC)cc2)cs1`, the inhibition was -0.862% (inactive).

As for `CC1CCN(S(=O)(=O)c2ccc(S(=O)(=O)NCc3ccco3)cc2)CC1`, the inhibition was -4.7% (inactive).

Turning to `Cc1ccc(Nc2nc(Cl)c(C=O)s2)cc1`, the inhibition was 52.6% (active).

Turning to `CCOC(=O)CCP(=O)(O)C(O)(c1ccccc1)c1ccccc1`, the inhibition was -5.54% (inactive).

With `CCCS(=O)(=O)N1CCC(C(=O)NCCCN(C)Cc2ccccc2)CC1`, the inhibition is -8.04% (inactive).

Regarding `Cc1ccc(CNC(=O)Cn2cnc3c(NCc4ccccc4)ncnc32)o1`, the inhibition was -4.15% (inactive).

Consider `COc1cc(Cl)cc(C2NC(=O)NC(C)=C2C(=O)NCc2ccccc2)c1O` (stereo unspecified), for which the inhibition was -4.23% (inactive).

For the molecule `Cc1cnc(C(=O)OCC(=O)N2CCc3ccccc32)cn1`, the inhibition is -1.46% (inactive).

Take `CCOC(=O)NNc1cc(C(F)(F)F)ccn1`: the inhibition is 13.9% (inactive).

For `COc1cc(C(=O)OC2CCOC2=O)c([N+](=O)[O-])cc1OC` (stereo unspecified), the inhibition is -1.58% (inactive).

`CC1=C(C)CC(C(=O)NC(C)CCc2ccccc2)C(C(=O)O)C1` (stereo unspecified): the inhibition is 4.76% (inactive).

For the molecule `Cc1cc(C)n2nc(C(=O)Oc3ccc4c(c3)OCO4)nc2n1`, the inhibition is 4.97% (inactive).

For the molecule `CN(CC(=O)Nc1ccc(Cl)cc1)CC(=O)Nc1cccc2ccccc12`, the inhibition was -3.2% (inactive).

`Cc1noc(C)c1/C=N/Nc1ccc2ccccc2n1`: the inhibition was 52.5% (active).

Take `COc1ccc(C(=O)Cc2cnn(-c3ccccc3)c2)c(O)c1`: the inhibition is 5.94% (inactive).

Turning to `S=c1[nH]nc(-c2cc(-c3ccsc3)n[nH]2)n1-c1ccccc1`, the inhibition is 4.56% (inactive).

For `CCCc1ccc(OCCNC(=O)c2ccco2)cc1`, the inhibition is -0.541% (inactive).

For `NC1=NN(c2cccc(C(=O)O)c2)C(=O)C1`, the inhibition is 5.47% (inactive).

`COc1ccccc1N1CCN(C(=O)C(=O)N/N=C/c2ccccc2F)CC1`: the inhibition is -1.74% (inactive).

For the molecule `Cc1c(C(=O)Nc2ccccn2)oc2ccc(Br)cc12`, the inhibition was 65.6% (active).

In the case of `Cc1nc(N2CCCCC2)sc1C=O`, the inhibition was 11.3% (inactive).

As to `CS(=O)(=O)N1CCCC(C(=O)N2CCOCC2)C1` (stereo unspecified), the inhibition is -2.39% (inactive).

For `CCCCNC(=O)OC(C)CNC(=O)OC` (stereo unspecified), the inhibition is -1.91% (inactive).

In the case of `CN1CCN(c2ccc(NC(=O)c3ccc4c(c3)OCCO4)cc2Cl)CC1`, the inhibition was -1.01% (inactive).

Regarding `C=CCN(c1ccc(C(=O)Nc2cc(C)cc(C)c2)cc1)S(C)(=O)=O`, the inhibition was 6.36% (inactive).

As to `Cn1c(-c2ccc(C(=O)c3ccccc3)s2)nc2ccccc21`, the inhibition is 98.5% (active).

On to `Cc1cc(N/C=C\C(=O)c2ccc(Cl)c(Cl)c2)no1`, for which the inhibition is 10.2% (inactive).

With `CC(=O)Nc1cccc(C(=O)OCC(=O)c2ccc3c(c2)OCO3)c1`, the inhibition was 81.4% (active).

On to `O=C1CC2(CCCC2)C(=O)N1CN1CCN(S(=O)(=O)c2ccc(F)cc2F)CC1`, for which the inhibition was -8.48% (inactive).

For `O=C(Nc1ccccc1)c1ccc2nsnc2c1`, the inhibition is 35.8% (inactive).

On to `COc1ccccc1N=C(C)C1=C(O)COC1=O`, for which the inhibition was -4.17% (inactive).

As to `COc1ccc(CNC(=O)Cc2ccc(-c3ccccc3)cc2)cc1OC`, the inhibition was -4.04% (inactive).

On to `Cc1cc(C)nc(-n2ncc3c2CC(c2ccc(C(C)C)cc2)CC3=O)n1` (stereo unspecified), for which the inhibition is 9.11% (inactive).

On to `CCC(=NC1CC(C)(C)NC(C)(C)C1)C1=C(O)CC(C)(C)CC1=O`, for which the inhibition is -2.04% (inactive).

Turning to `COc1ccc(C(=O)OCC(=O)c2cc(C)n(CC3CCCO3)c2C)cc1[N+](=O)[O-]` (stereo unspecified), the inhibition was -9.42% (inactive).

Take `CC(=O)c1sc(N/N=C/c2ccc(C(C)C)cc2)nc1C`: the inhibition was 0.0938% (inactive).

Turning to `CCCCCCc1cc2cc(-c3nnc(-c4ccccc4)o3)c(=O)oc2cc1O`, the inhibition is -10.4% (inactive).

In the case of `CCC(=O)Nc1ccc2nn(-c3ccc(F)cc3)nc2c1`, the inhibition is 81.9% (active).

With `Cc1cccc(-c2noc(-c3ccc(F)cc3)n2)c1`, the inhibition was 94.2% (active).

Regarding `O=C(COC(=O)c1cccnc1Cl)NC(=O)NC1CCCCC1`, the inhibition was -2.4% (inactive).

Take `COc1ccccc1N(CC(=O)N/N=C(\C)c1ccccc1O)S(=O)(=O)c1ccc(C)cc1`: the inhibition was 3.18% (inactive).

For the molecule `O=C(Nc1ccc2sc3ccccc3c(=O)c2c1)c1ccccc1Cl`, the inhibition was 51.8% (active).

As to `O=C(CSc1nncn1-c1cccnc1)N1CCOCC1`, the inhibition was 5.85% (inactive).

Turning to `COC(=O)C1=C(C)NC(=O)/C1=C/c1ccc(CNS(=O)(=O)c2ccc(C)cc2)o1`, the inhibition was -2.86% (inactive).

As for `O=C1C=C(c2ccnc3cc(Cl)ccc23)C[C@@H](c2ccc3c(c2)OCO3)C1`, the inhibition is 2.03% (inactive).

Consider `COc1ccc(CCNC(=O)C(=O)NCC2CCNCC2)cc1OC`, for which the inhibition is 2.84% (inactive).

Consider `O=C(CCC(=O)c1cccs1)Nc1nc2ccccc2s1`, for which the inhibition was 1.54% (inactive).

Take `O=[N+]([O-])c1ccccc1N/N=C1\CCc2ccccc21`: the inhibition is 54% (active).

For the molecule `COc1ccc(C2C(C(C)=O)=C(O)C(=O)N2CCc2c[nH]c3ccccc23)cc1` (stereo unspecified), the inhibition is 0.562% (inactive).

For `Cc1ccccc1Nc1c([N+](=O)[O-])ccc2nonc12`, the inhibition is -0.26% (inactive).

Regarding `Cc1ccc(SCC(=O)Nc2ncc(C)s2)cc1`, the inhibition is -2.81% (inactive).

Turning to `CC(C)Oc1ccc(C(=O)NCC(=O)Nc2ccc3c(c2)CCC3)cc1`, the inhibition was 3.44% (inactive).

Regarding `Cc1ccc(CCCOC(=O)C[N+]2(C)CCCC2)cc1`, the inhibition was 8.46% (inactive).

As for `O=[N+]([O-])c1ccc(N/N=C2/CCCCC2c2ccccn2)c([N+](=O)[O-])c1` (stereo unspecified), the inhibition was -1.83% (inactive).

In the case of `CC(C)c1c(C(=O)N/N=C/c2ccc(-c3ccccc3)cc2)nnn1-c1nonc1N`, the inhibition is 0.606% (inactive).

On to `CCOc1cc(NC(=O)CCl)c(OCC)cc1NC(C)=O`, for which the inhibition is 5.15% (inactive).

In the case of `CNC(=S)N/N=C/c1ccc(N2CCOCC2)s1`, the inhibition was 12.6% (inactive).

Take `O=C(Nc1ccc(C(=O)O)c(O)c1)c1ccccc1`: the inhibition was 85.1% (active).

As to `Cc1ccc(-n2nc3ccc(NC(=O)/C=C/c4ccco4)cc3n2)cc1C`, the inhibition is -3.4% (inactive).

Turning to `COC(=O)C1(C)NC(c2ccccc2OC)C2C(=O)N(c3ccccc3)C(=O)C21` (stereo unspecified), the inhibition is -1.56% (inactive).

As for `CCn1nccc1C(=O)Nc1ccc(Cl)c(Cl)c1`, the inhibition is 63.8% (active).

On to `CC(C)CN(Cc1c(O)ccc2c(=O)c(-c3ccccc3)coc12)CC(C)C`, for which the inhibition is 11.8% (inactive).

For the molecule `Cc1cccc(NC(=O)c2ccc3ccccc3n2)n1`, the inhibition was 78.7% (active).

On to `COC(=O)CN1C(=O)[C@H]2[C@@H](/C=C/c3ccccc3)N3C(=O)CN(CC4CC4)C(=O)[C@@]3(Cc3ccccc3)[C@H]2C1=O`, for which the inhibition is -16.2% (inactive).

Consider `COc1ccc2nc(Nc3nc4cc5c(cc4s3)OCCO5)sc2c1`, for which the inhibition was 52.6% (active).

Regarding `Cc1cc2nc(-c3ccc(NC(=O)c4cccnc4)cc3)oc2cc1C`, the inhibition was -3.95% (inactive).

Take `CC(C(=O)Nc1ccc(S(=O)(=O)N2CCCC2)cc1)N(C)Cc1ccc(F)cc1` (stereo unspecified): the inhibition is 8.65% (inactive).

As for `C(=N\Nc1ccc2ccccc2n1)/c1ccc2c(c1)OCO2`, the inhibition is 96.1% (active).

Consider `CCN1CCN(c2nc(Nc3cccc(F)c3)nc(N)c2[N+](=O)[O-])CC1`, for which the inhibition is -8.75% (inactive).

Consider `O=S(=O)(NCC1CC1)c1ccc(F)c(Cl)c1`, for which the inhibition is 2.72% (inactive).

On to `Cc1ccc(NC(=O)CN(C)CC(=O)Nc2cccc(F)c2)cc1[N+](=O)[O-]`, for which the inhibition is -3.97% (inactive).

For `COc1ccc(C(=O)Nc2cccc(NC(=O)c3ccc(OC)cc3OC)n2)c(OC)c1`, the inhibition was 0.763% (inactive).

As to `COc1cccc(-c2nc3cc(C)ccc3o2)c1`, the inhibition is 99.9% (active).

On to `CCCc1nc2ccccc2c(=O)n1/N=C/c1ccc(O)c(O)c1`, for which the inhibition was -1.91% (inactive).

As for `CC(C)C(=O)NCc1cc(-c2ccc(Cl)cc2)no1`, the inhibition is 5.4% (inactive).

Consider `CCN(C(=O)COC(=O)c1c(C)nn(-c2ccccc2)c1Cl)c1c(N)n(Cc2ccccc2)c(=O)[nH]c1=O`, for which the inhibition is 2.84% (inactive).

With `COC(=O)c1sc(NC(=S)NC(=O)c2ccc(C)cc2)nc1C`, the inhibition is 9.77% (inactive).

Consider `O=C(COC(=O)c1ccc(Br)o1)NC12CC3CC(CC(C3)C1)C2`, for which the inhibition is 7.39% (inactive).

On to `COc1cc(C#Cc2ccc3cc(CCCO)oc(=O)c3c2)cc(OC)c1`, for which the inhibition was 79.7% (active).

`CCOC(=O)c1sc(NC(=O)c2sc(C)nc2C)nc1C`: the inhibition was 31.9% (inactive).

Take `CCCCC(=O)Nc1c2c(nn1-c1ccc([N+](=O)[O-])cc1)CS(=O)(=O)C2`: the inhibition was -1.87% (inactive).

In the case of `COc1ccc(/C=N/Nc2ccccc2C(=O)O)cc1`, the inhibition is 94.3% (active).
